In PMC5540273 (PLoS ONE, 2017):

Assays:
Conditions in all cases: concentration: 1 μM, replicates: in singlicate; n = 1
[1] = system: CDKL2
[2] = system: CDKL3
[3] = system: CDKL5
[4] = system: CHEK1
[5] = system: CHEK2
[6] = system: CIT
[7] = system: CLK1
[8] = system: CLK2
[9] = system: CLK3
[10] = system: CLK4
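Further: KINOMEscan kinase panel screen.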

NC(=O)c1sc(-n2cnc3ccccc32)cc1OCc1ccccc1F [GSK1024306]
%Inh [1]: 22%
%Inh [2]: 0%
%Inh [3]: 0%
%Inh [4]: 0%
%Inh [5]: 0%
%Inh [6]: 39%
%Inh [7]: 37%
%Inh [8]: 0%
%Inh [9]: 0%
%Inh [10]: 42%

CNc1nccc(-c2c(-c3ccc(F)cc3)ncn2C2CCN(C)CC2)n1 [SB-222903]
%Inh [1]: 0%
%Inh [2]: 0%
%Inh [3]: 0%
%Inh [4]: 0%
%Inh [5]: 6%
%Inh [6]: 53%
%Inh [7]: 0%
%Inh [8]: 3%
%Inh [9]: 12%
%Inh [10]: 0%

Cn1cc(-c2ccc3c(c2)CCN3C(=O)Cc2cccc(C(F)(F)F)c2)c2c(N)ncnc21 [GSK2606414]
%Inh [1]: 15%
%Inh [2]: 0%
%Inh [3]: 0%
%Inh [4]: 19%
%Inh [5]: 0%
%Inh [6]: 11%
%Inh [7]: 22%
%Inh [8]: 0%
%Inh [9]: 0%
%Inh [10]: 19%

CSc1nn2c(=O)cc(N3CCOCC3)nc2n1Cc1cccc(Cl)c1Cl [GSK2347225]
%Inh [1]: 27%
%Inh [2]: 0%
%Inh [3]: 8%
%Inh [4]: 15%
%Inh [5]: 0%
%Inh [6]: 35%
%Inh [7]: 40%
%Inh [8]: 0%
%Inh [9]: 100%
%Inh [10]: 12%

Nc1nc(-c2ccc3c(N)n[nH]c3c2)cc(N2CCC[C@@H](C(=O)Nc3ccccc3)C2)n1.O=C(O)C(F)(F)F.O=C(O)C(F)(F)F [GSK2288359]
%Inh [1]: 6%
%Inh [2]: 0%
%Inh [3]: 2%
%Inh [4]: 0%
%Inh [5]: 0%
%Inh [6]: 23%
%Inh [7]: 45%
%Inh [8]: 29%
%Inh [9]: 8%
%Inh [10]: 21%

Cc1ccc(O)cc1Nc1cc(C(F)(F)F)nc2ccc(-c3ccncc3)cc12 [GW630823]
%Inh [1]: 0%
%Inh [2]: 0%
%Inh [3]: 0%
%Inh [4]: 34%
%Inh [5]: 0%
%Inh [6]: 0%
%Inh [7]: 40%
%Inh [8]: 16%
%Inh [9]: 0%
%Inh [10]: 20%

N#Cc1ccc(Oc2ccc(Nc3ncnc4cc[nH]c34)cc2Cl)cc1
%Inh [1]: 15%
%Inh [2]: 3%
%Inh [3]: 14%
%Inh [4]: 4%
%Inh [5]: 19%
%Inh [6]: 22%
%Inh [7]: 25%
%Inh [8]: 19%
%Inh [9]: 3%
%Inh [10]: 21%

Cl.Cn1ccc(-c2cccc(Nc3ccnc4cc(-c5nccs5)ccc34)c2)n1 [GW525701]
%Inh [1]: 61%
%Inh [2]: 0%
%Inh [3]: 0%
%Inh [4]: 24%
%Inh [5]: 0%
%Inh [6]: 3%
%Inh [7]: 1%
%Inh [8]: 0%
%Inh [9]: 0%
%Inh [10]: 37%

Cn1ccc2ncnc(Nc3ccc(Oc4cccc(Cl)c4)c(Cl)c3)c21
%Inh [1]: 23%
%Inh [2]: 26%
%Inh [3]: 23%
%Inh [4]: 2%
%Inh [5]: 7%
%Inh [6]: 0%
%Inh [7]: 0%
%Inh [8]: 0%
%Inh [9]: 0%
%Inh [10]: 1%

Cl.O=S(=O)(c1cccc(F)c1)c1ccc(Nc2ncnc3cc(Br)sc23)cc1Cl [GSK306886]
%Inh [1]: 19%
%Inh [2]: 0%
%Inh [3]: 0%
%Inh [4]: 0%
%Inh [5]: 0%
%Inh [6]: 23%
%Inh [7]: 23%
%Inh [8]: 0%
%Inh [9]: 0%
%Inh [10]: 0%

O=C(CCO)NCCn1ccc2ncnc(Nc3ccc(Oc4cccc(C(F)(F)F)c4)c(Cl)c3)c21
%Inh [1]: 9%
%Inh [2]: 0%
%Inh [3]: 0%
%Inh [4]: 0%
%Inh [5]: 0%
%Inh [6]: 0%
%Inh [7]: 1%
%Inh [8]: 0%
%Inh [9]: 0%
%Inh [10]: 5%

Nc1n[nH]c2nnc(-c3ccccc3)cc12 [SB-517389]
%Inh [1]: 18%
%Inh [2]: 69%
%Inh [3]: 0%
%Inh [4]: 10%
%Inh [5]: 0%
%Inh [6]: 29%
%Inh [7]: 43%
%Inh [8]: 32%
%Inh [9]: 19%
%Inh [10]: 19%

Fc1cccc(COc2ccc(Nc3ncnc4nn5ccccc5c34)cc2Cl)c1 [GW689066]
%Inh [1]: 1%
%Inh [2]: 0%
%Inh [3]: 0%
%Inh [4]: 0%
%Inh [5]: 28%
%Inh [6]: 0%
%Inh [7]: 9%
%Inh [8]: 0%
%Inh [9]: 0%
%Inh [10]: 0%

CS(=O)(=O)CCNCc1nc(-c2ccc3ncnc(Nc4ccc(OCc5cccc(F)c5)c(Cl)c4)c3c2)cs1.Cl [GW583340]
%Inh [1]: 2%
%Inh [2]: 0%
%Inh [3]: 0%
%Inh [4]: 0%
%Inh [5]: 0%
%Inh [6]: 23%
%Inh [7]: 33%
%Inh [8]: 0%
%Inh [9]: 12%
%Inh [10]: 0%

Fc1cccc(COc2ccc(Nc3ncnc4sc(-c5ccc[nH]5)cc34)cc2Cl)c1 [GW707818]
%Inh [1]: 14%
%Inh [2]: 0%
%Inh [3]: 0%
%Inh [4]: 7%
%Inh [5]: 21%
%Inh [6]: 27%
%Inh [7]: 29%
%Inh [8]: 8%
%Inh [9]: 0%
%Inh [10]: 100%

COc1ccc(NC(=O)Nc2ccc(C)c(-c3ccc(C(=O)Nc4ccncc4)cc3)c2)cc1 [GSK1398475]
%Inh [1]: 30%
%Inh [2]: 0%
%Inh [3]: 0%
%Inh [4]: 11%
%Inh [5]: 0%
%Inh [6]: 69%
%Inh [7]: 28%
%Inh [8]: 0%
%Inh [9]: 4%
%Inh [10]: 5%

CC(C)N1CCC(n2cnc(-c3ccc(F)cc3)c2-c2ccnc(N)n2)CC1 [SB-223132]
%Inh [1]: 13%
%Inh [2]: 9%
%Inh [3]: 0%
%Inh [4]: 0%
%Inh [5]: 0%
%Inh [6]: 69%
%Inh [7]: 5%
%Inh [8]: 0%
%Inh [9]: 10%
%Inh [10]: 0%

CCn1c(-c2ccncc2)nc2cnccc21 [SB-735216]
%Inh [1]: 0%
%Inh [2]: 25%
%Inh [3]: 4%
%Inh [4]: 0%
%Inh [5]: 0%
%Inh [6]: 0%
%Inh [7]: 16%
%Inh [8]: 0%
%Inh [9]: 0%
%Inh [10]: 16%

CN1CCC(n2cnc(-c3ccc(F)cc3)c2-c2ccnc(NC3CCNCC3)n2)CC1 [SB-229482]
%Inh [1]: 22%
%Inh [2]: 3%
%Inh [3]: 0%
%Inh [4]: 0%
%Inh [5]: 39%
%Inh [6]: 2%
%Inh [7]: 0%
%Inh [8]: 0%
%Inh [9]: 4%
%Inh [10]: 9%

FC(F)(F)c1ccc(-c2nn3ncccc3c2-c2ccnc(Nc3cccc(C(F)(F)F)c3)n2)cc1 [GW828205]
%Inh [1]: 0%
%Inh [2]: 0%
%Inh [3]: 0%
%Inh [4]: 0%
%Inh [5]: 0%
%Inh [6]: 16%
%Inh [7]: 4%
%Inh [8]: 0%
%Inh [9]: 0%
%Inh [10]: 0%

O=C(Nc1n[nH]c2nc(-c3ccco3)c(Br)cc12)c1ccc(CN2CCCC2)cc1.O=C(O)[C@H](O)[C@@H](O)C(=O)O [SB-742352]
%Inh [1]: 62%
%Inh [2]: 0%
%Inh [3]: 0%
%Inh [4]: 0%
%Inh [5]: 0%
%Inh [6]: 0%
%Inh [7]: 16%
%Inh [8]: 12%
%Inh [9]: 0%
%Inh [10]: 8%

O=C(Nc1ccccc1F)NC1CCN(c2ccnc(Nc3ccc(F)cc3)n2)C1 (stereo not shown) [GSK1379722]
%Inh [1]: 30%
%Inh [2]: 0%
%Inh [3]: 0%
%Inh [4]: 8%
%Inh [5]: 0%
%Inh [6]: 2%
%Inh [7]: 21%
%Inh [8]: 0%
%Inh [9]: 24%
%Inh [10]: 17%

Nc1nccc2scc(-c3ccc4c(c3)CCN4C(=O)Cc3cc(F)ccc3F)c12 [GSK2587663]
%Inh [1]: 17%
%Inh [2]: 0%
%Inh [3]: 0%
%Inh [4]: 8%
%Inh [5]: 10%
%Inh [6]: 27%
%Inh [7]: 24%
%Inh [8]: 0%
%Inh [9]: 93.5%
%Inh [10]: 19%

Cl.c1ccc(Cn2ccc3cc(Nc4ncnc5ccccc45)ccc32)cc1 [GW275568]
%Inh [1]: 4%
%Inh [2]: 8%
%Inh [3]: 0%
%Inh [4]: 2%
%Inh [5]: 27%
%Inh [6]: 5%
%Inh [7]: 26%
%Inh [8]: 10%
%Inh [9]: 59%
%Inh [10]: 0%

COc1ccc(Nc2nccc(N3CCC(NC(=O)Nc4ccc5c(c4)OCO5)C3)n2)cc1 (stereo not shown) [GSK1379745]
%Inh [1]: 8%
%Inh [2]: 0%
%Inh [3]: 0%
%Inh [4]: 1%
%Inh [5]: 0%
%Inh [6]: 0%
%Inh [7]: 15%
%Inh [8]: 1%
%Inh [9]: 9%
%Inh [10]: 19%

Cl.c1ccc(Cn2ncc3cc(Nc4ncnc5ccccc45)ccc32)cc1 [GW273749]
%Inh [1]: 8%
%Inh [2]: 0%
%Inh [3]: 3%
%Inh [4]: 0%
%Inh [5]: 30%
%Inh [6]: 26%
%Inh [7]: 42%
%Inh [8]: 6%
%Inh [9]: 0%
%Inh [10]: 4%

CN1c2ccc(-c3ccc(C(=O)NCCO)cc3)cc2-c2[nH]ncc2S1(=O)=O
%Inh [1]: 0%
%Inh [2]: 1%
%Inh [3]: 0%
%Inh [4]: 0%
%Inh [5]: 65%
%Inh [6]: 2%
%Inh [7]: 44%
%Inh [8]: 86%
%Inh [9]: 25%
%Inh [10]: 40%

Fc1ccc(-c2ncn(CCCNCc3ccccc3)c2-c2ccncc2)cc1
%Inh [1]: 0%
%Inh [2]: 1%
%Inh [3]: 21%
%Inh [4]: 17%
%Inh [5]: 0%
%Inh [6]: 27%
%Inh [7]: 33%
%Inh [8]: 1%
%Inh [9]: 0%
%Inh [10]: 0%

Cc1cc(N2CCC(NS(=O)(=O)c3ccc(F)cc3)CC2)nc(Nc2cccc(C#N)c2)n1.O=C(O)C(F)(F)F [GSK1653537]
%Inh [1]: 24%
%Inh [2]: 0%
%Inh [3]: 0%
%Inh [4]: 4%
%Inh [5]: 0%
%Inh [6]: 0%
%Inh [7]: 14%
%Inh [8]: 0%
%Inh [9]: 0%
%Inh [10]: 25%

CCc1nc(-c2cccc(C)c2)c(-c2ccnc(NC(=O)c3ccccc3)c2)s1
%Inh [1]: 0%
%Inh [2]: 0%
%Inh [3]: 10%
%Inh [4]: 0%
%Inh [5]: 34%
%Inh [6]: 42%
%Inh [7]: 0%
%Inh [8]: 0%
%Inh [9]: 0%
%Inh [10]: 16%

Fc1cccc(COc2ccc(Nc3ncnc4cc[nH]c34)cc2Cl)c1
%Inh [1]: 14%
%Inh [2]: 11%
%Inh [3]: 15%
%Inh [4]: 10%
%Inh [5]: 13%
%Inh [6]: 19%
%Inh [7]: 7%
%Inh [8]: 16%
%Inh [9]: 10%
%Inh [10]: 0%

CSc1ccc(NC2=C(c3ccccc3Cl)C(=O)NC2=O)cc1 [SB-342411]
%Inh [1]: 14%
%Inh [2]: 0%
%Inh [3]: 0%
%Inh [4]: 0%
%Inh [5]: 0%
%Inh [6]: 23%
%Inh [7]: 74%
%Inh [8]: 88%
%Inh [9]: 43%
%Inh [10]: 53%

FC(F)(F)c1cc(Nc2nccc(-c3c(-c4ccc(Cl)cc4)nn4ncccc34)n2)ccc1Cl [GW829351]
%Inh [1]: 28%
%Inh [2]: 0%
%Inh [3]: 0%
%Inh [4]: 0%
%Inh [5]: 4%
%Inh [6]: 17%
%Inh [7]: 0%
%Inh [8]: 22%
%Inh [9]: 0%
%Inh [10]: 0%

Cc1cccc(-c2nc(Nc3ccc4[nH]nnc4c3)c3ccccc3n2)n1 [GW867587]
%Inh [1]: 25%
%Inh [2]: 0%
%Inh [3]: 0%
%Inh [4]: 0%
%Inh [5]: 0%
%Inh [6]: 15%
%Inh [7]: 0%
%Inh [8]: 0%
%Inh [9]: 0%
%Inh [10]: 0%
